In the library only some 1.1% were active in any assay of this set; here they are far more common.
PTAP TSG101 blk = blocks PTAP/TSG101 interaction to inhibit HIV-1 budding; Fluorescence polarization, FITC-PTAP peptide / Tsg101 binding; Potency, µM (titrated, usually from 115 µM), inactives show at the top dose activity change, negative = inhibition, hits mostly inhibitors; 340,000 tested, under 10 active; AID 493005; active means well fitted inhibition curve with a large enough effect in the main read-out, with a control signal flat, not every such curve was filed as active; inconclusive means small, poorly fitted or top-dose-only effect, or effect the other way, or a change in a side signal; inactive means no such curve, though single readings can be large or run the other way; further: % of control where 0% means no effect
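Tsg101 binding domain (10 uM final) was mixed with compound and a FITC-labeled PTAP peptide (50 nM final) in HEPES pH 7.5 buffer with NaCl, Tween 20, EDTA and TCEP; fluorescence polarization was read after 20 min at r.t.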
Eya2 inh = inhibitors of human Eya2 phosphatase activity. 330,000 tested, 0.006% active. Potency, µM (titrated, usually from 76.9 µM), inactives show at the top dose activity, negative = inhibition, most hits filed as inhibitors. O00167. recombinant Eya2, OMFP fluorescence dephosphorylation (OMFP is methylfluorescein phosphate); further: on the % scale 0 is the no-effect control and ±100 the full control effect
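Eya2 (0.2 uM) preincubated 10 min at ambient with compound, then OMFP substrate added at 50 uM; 10 min reaction in 50 mM HEPES pH 7.5, 50 mM NaCl, 5 uM MgCl2, 0.05% BSA, 1 mM DTT. Fluorescence read at Ex 485/Em 525 nm.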
ALOX12 inh = blocks human arachidonate 12S-lipoxygenase. purified 12hLO, xylenol orange hydroperoxide absorbance. 580,000 tested, 1.1% active. AID 1671190. Potency, µM (titrated, usually from 108 µM), inactives show at the top dose activity change, negative = inhibition, most hits filed as inhibitors; further: on the % scale 0 is the no-effect control and ±100 the full control effect
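Hydroperoxide product was detected by ferrous iron/xylenol orange as the 573 to 405 nm absorbance ratio. Arachidonic acid at 40 uM (final) was turned over for 30 min at room temperature by 150 nM human 12hLO, pH 7.0 Hepes buffer, after 15 min compound preincubation.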
USP2a inh = blocks human ubiquitin-specific protease USP2a | Potency, µM (highest dose often 38.3 µM), without a hit: at the highest dose activity change, negative = inhibition, most hits filed as inhibitors | 330,000 tested, 0.01% active | O75604 | USP2 core, Ub-CHOP2 coupled fluorogenic reporter, 485/531;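 further: plate controls were DMSO wells for no effect and full inhibition by NEM control for full effect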
Target sequence (O75604 whole entry, looked up): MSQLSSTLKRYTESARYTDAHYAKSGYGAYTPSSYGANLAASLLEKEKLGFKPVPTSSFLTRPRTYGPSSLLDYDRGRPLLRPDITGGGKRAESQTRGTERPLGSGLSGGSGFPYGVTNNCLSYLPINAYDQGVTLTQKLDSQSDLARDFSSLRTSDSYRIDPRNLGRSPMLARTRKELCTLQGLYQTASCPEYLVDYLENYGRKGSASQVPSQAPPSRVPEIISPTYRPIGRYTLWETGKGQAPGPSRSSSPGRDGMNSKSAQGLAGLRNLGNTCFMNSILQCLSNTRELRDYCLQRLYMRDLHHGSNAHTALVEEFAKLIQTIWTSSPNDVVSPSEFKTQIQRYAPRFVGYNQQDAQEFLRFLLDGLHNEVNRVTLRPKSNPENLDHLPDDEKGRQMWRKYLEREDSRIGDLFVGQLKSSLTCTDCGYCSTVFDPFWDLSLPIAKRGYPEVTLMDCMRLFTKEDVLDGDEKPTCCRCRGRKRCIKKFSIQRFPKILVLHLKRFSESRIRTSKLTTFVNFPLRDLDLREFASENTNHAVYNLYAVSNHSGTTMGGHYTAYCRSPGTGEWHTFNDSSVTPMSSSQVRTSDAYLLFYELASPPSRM
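Cell-free coupled assay: 10nM USP2 core preincubated 30min RT with compound in Tris-HCl pH 8.0/CaCl2/CHAPS buffer, then 25nM Ub-CHOP2 and 25nM reporter substrate; fluorescence (Ex 485/Em 531) read after 60min RT, normalized to NEM inhibition, concentration-response curves fitted.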
Active calls of the source: *; ? = inconclusive; . = not tested or not shown; ! = a repeat was not active; [ ] = dose if it differs, or a comment. Unless noted, the call rests on the fitted dose curve; in most records, active means well fitted curve in the direction sought with a large enough effect; inconclusive means small, poorly fitted or top-dose-only effect, or another doubt; inactive means no such curve, though single readings can be large; an effect the other way counts as inactive or inconclusive. Potency means the concentration at half of the fitted maximal effect.

SMILES	PTAP TSG101 blk	Eya2 inh	ALOX12 inh	USP2a inh
CC1=NC(=O)C(N=Nc2cccc(C(=O)O)c2)N1c1ccccc1 (stereo unspecified)	-8.7%	-6.0%	7.08µM*	0.6%
CC(=O)Nc1cccc(-c2cc(C(=O)NCc3c(C)cc(C)[nH]c3=O)c3c(c2)N(C(C)C)CCO3)c1	.	.	76.5%	.
COc1cc([N+](=O)[O-])c(OC)cc1SCc1n[nH]c(=S)n1-c1ccc(C)cc1	-6.6%	-28.6%	-11.8%	5.3%
O=C(NCc1ccc(Cn2cccn2)cc1)c1cn[nH]c1-c1ccc(F)cc1	.	.	-2.2%	.
CC1(C)CC(=O)C(=Cc2cn(-c3ccccc3)nc2-c2ccccc2)C(=O)C1	-2.7%	.	4.1%	.
O=C1NCCN1C1CCN(Cc2cccc3ccccc23)CC1	.	.	2.9%[12.5 µM]	.
COc1ccc(C2=Nc3ccccc3N(C(=O)c3ccc4c(c3)OCO4)C2C(=O)Nc2c(C)cccc2C)cc1 (stereo unspecified)	.	.	-59.7%	.
CCc1c(C)sc(NC(=O)c2ccoc2C)c1C(N)=O	-0.9%	-1.2%	11.2µM*	1.1%
O=C(N/N=C\c1ccc(Sc2ccccn2)o1)c1cccc(Br)c1	-1.6%	3.16µM*	0.0%	-1.8%
O=C(O)CCCCCN1C(=O)CC(c2ccccc2)CC1=O	.	.	-12.0%	.
Cc1ccc(-c2n[nH]c(=S)n2/N=C/c2cccn2C)cc1	-0.1%	-0.3%	25.1µM*	-0.1%
CCOc1ccccc1C(=O)NC1CCN(c2cc(C(F)(F)F)nc(C)n2)CC1	.	.	8.4%	.
O=C(C1=C(O)C(=O)N(c2nc3ccc(Cl)cc3s2)C1c1ccco1)c1ccco1 (stereo unspecified)	-1.1%	7.3%	7.94µM*!	-15.8%
Cc1ccc(-c2csc(/C=C/c3cccc(O)c3)n2)cc1	.	.	7.08µM*	.
Cc1cc(-c2csc(Nc3ccccn3)n2)ccc1F	2.0%	?	?	1.4%
N#Cc1cccc(CN2CCOC[C@H]2c2ncc(-c3ccc(C(F)(F)F)cc3)[nH]2)c1	.	.	-12.8%[176 µM]	.
COc1cc2c(cc1OC)CN(C(=O)CN(Cc1ccccc1)S(=O)(=O)c1ccccc1)CC2	.	.	-57.3%	.
CC1(C)CC(=O)C2=C(C1)OC(N)=C(C#N)C2c1ccc(-c2ccc(Br)cc2)o1 (stereo unspecified)	.	.	20µM*	.
CN(C)c1ccc(C(=O)OCc2ccccc2)cc1	0.1%	0.7%	0.0%	0.5%
CSc1ccc(C2CC(=O)Nc3nc(N)sc32)cc1 (stereo unspecified)	.	.	25.1µM*	.
CC(NC(=O)c1ccc(Br)cc1)c1ccccc1 (stereo unspecified)	-0.3%	-4.2%	10.0%	-4.9%
Cc1ccc(O)c(C(=O)/C=C/c2ccccc2Cl)c1	.	.	24.6%	.
Cc1ccc(S(=O)(=O)Nc2nc(C)c(NC(=O)Nc3ccc(Cl)cc3Cl)s2)cc1	-2.3%	9.2%	2µM*	-2.2%
O=S(=O)(Nc1nc2ccccc2nc1Nc1ccc2c(c1)OCO2)c1cccc(Cl)c1	.	.	-2.9%	.
COc1ccc(-n2nc(C3CCN(Cc4cccn4C)CC3)[nH]c2=O)cc1	.	.	51.3%	.
SMILES	PTAP TSG101 blk	Eya2 inh	ALOX12 inh	USP2a inh
Cc1cc2cc(CNC(=S)NCc3ccccc3)ccc2n1C	-1.2%	1.2%	39.8µM*	7.2%
Cc1cc(C)n(Cc2ccc(C(=O)Nc3ccc(Br)cc3C)o2)n1	-1.8%	3.0%	35.5µM*	0.6%
Cc1nnc(SCC(=O)NCCc2ccco2)c2nn(-c3ccc(Cl)cc3)c(C)c12	.	.	31.6µM*	.
N#Cc1nc(-c2ccccc2)oc1NCc1ccc2c(c1)OCO2	.	.	-8.8%	.
CC(C)(C)c1ccc(O)c(/C=N\O)c1	-4.0%	8.3%	0.0%	2.7%
Cc1c(NC(=S)NC(=O)c2ccc(-c3ccc(Cl)cc3)o2)cccc1C(=O)O	0.2%	-1.1%	28.2µM*	4.0%
Cc1ccccc1C(=O)N1CCC(C(=O)Nc2ccc(S(=O)(=O)N3CCCCC3)cc2)CC1	-1.1%	4.4%	44.7µM*	-12.0%
CCN1CCN(c2ccc(S(=O)(=O)N3CCCCC3)cc2NC(=O)Cc2ccccc2F)CC1	-1.3%	15.2%	-11.6%	2.4%
CCN1CCN(c2ccc(S(=O)(=O)N3CCCCC3)cc2NC(=O)Cc2ccccc2)CC1	0.9%	5.6%	15.8µM*!	1.9%
COc1cc([N+](=O)[O-])c(OC)cc1SCc1n[nH]c(=S)n1-c1ccc(F)cc1	-6.0%	10.0%	44.7µM*	0.1%
Fc1cccc(NC(=S)NNc2ccccc2)c1	-10.1%	6.8%	?	4.5%
CCc1cccc(NC(=O)Cn2c(-c3cnccn3)nc(C)c(C)c2=O)c1	.	.	45.5%	.
COc1ccc(C)cc1NC(=O)CCS(=O)(=O)c1cc2c3c(c1)CCN3C(=O)CC2	.	.	17.8µM*	.
O=C(c1cccc(Br)c1)N1CCCc2ccccc21	0.1%	-2.9%	0.0%	-2.9%
COc1cccc(NC(=S)NN=C2CCCCCC2)c1	0.6%	0.8%	?	-7.4%
COc1ccc(-c2cc(-c3cccc(OC)c3OC)cn3cncc23)cc1	.	.	70.8µM*	.
Nn1c(Cc2ccc(Br)cc2)n[nH]c1=S	-2.2%	1.6%	28.2µM*	2.6%
CC(=O)c1cccc(OCc2coc(-c3cccc(F)c3)n2)c1	.	.	-21.5%	.
O=C(c1cccnc1)N1CCCC(n2cc(-c3nc(-c4ccccc4)no3)nn2)C1 (stereo unspecified)	.	.	39.8µM*	.
S=C1NCCc2ccc(Cl)cc2C1c1ccccc1Cl (stereo unspecified)	4.0%	-32.1%	31.6µM*	0.0%
Cc1ccc(CNC(=O)c2cc(-c3ccc(C)o3)nc3ccccc23)cc1	.	.	3.16µM*	.
CC(C)C[C@@H](CN1CCCC1CN1C(=S)NC[C@@H]1Cc1ccccc1)N1C[C@H](Cc2ccccc2)N(CCc2ccccc2)C1=S (stereo partly specified)	.	.	39.8µM*	.
COc1ccc(-c2cnc(C)o2)cc1S(=O)(=O)Nc1ccc(C)c(N(C)C)c1	.	.	-16.9%	.
Nc1c(C(=O)N2CCOCC2)sc2nc(N3CCOCC3)c3c(c12)CCCC3	-6.5%	?	39.8µM*	-1.9%
O=C(O)C(=O)/C(=C/c1ccsc1)c1ccc2ccccc2n1	.	.	8.91µM*	.
SMILES	PTAP TSG101 blk	Eya2 inh	ALOX12 inh	USP2a inh
O=c1[nH]c(/C=C/c2ccc([N+](=O)[O-])cc2)c([N+](=O)[O-])c(=O)[nH]1	-7.7%	14.9%	?	-0.9%
COc1ccc([C@H]2N[C@]3(CCCN(Cc4cccn4C)C3=O)[C@H]3C(=O)N(C)C(=O)[C@@H]23)cc1	.	.	11.2µM*	.
Cc1ccc2nc(N3C(=O)C(O)=C(C(=O)c4ccco4)C3c3ccc(C)o3)sc2c1 (stereo unspecified)	2.9%	-1.0%	?	0.0%
COc1ccc(C2SCc3cc(C)c(C)cc3CS2)cc1	.	.	0.5%	.
COC(=O)C1(NC(=O)COc2cc(Cl)ccc2Cl)CCCCCC1	.	.	-14.2%	.
O=C(Nc1cccc2ncccc12)c1cccc(S(=O)(=O)NCC(F)(F)F)c1	.	.	10.9%	.
COc1ccc(S(=O)(=O)N2CCCCC2)cc1NC(=S)Nc1cccc(Cl)c1C	-2.9%	-5.0%	39.8µM*	-1.0%
O=C(COc1ccccc1)N1CCN(C(=O)c2nnn3c2COC(c2ccc(Cl)cc2)C3)CC1 (stereo unspecified)	.	.	5.7%	.

Assay outcomes (PubChem)
